Test [1] can be described thus: S16 Schwann cell PMP22 intronic element firefly luciferase assay (AID 624032). Note: nearly all actives have a fitted effect of over 30% in size. In short, it runs like this:
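Luciferase reporter of PMP22 intronic-element expression in stably transfected S16 rat Schwann cells, read by ONE-Glo luminescence after 24 h compound exposure at 37 C. Activity scaled between DMSO (0%) and positive-control PTC124; concentration-effect curves quality-classified.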

Test [2] has as its system AA1029. The experiment in a line: qHTS profiling for inhibitors of Plasmodium falciparum proliferation (AID 504749). Note: nearly all actives have a fitted effect of over 60% in size. The following applies: P. falciparum in erythrocytes, SYBR Green DNA, 72 h; series mostly up to 28.7 µM. A digest of the protocol: (§1)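 Infected RBCs, 0.3% parasitemia/2.5% Hct final; cpd 72 h, 37 C, 5% CO2; lysis buffer with saponin/triton/SYBR Green I, o/n RT dark; FI 485/535; norm. to artemisinin (0.29 uM) and DMSO.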
(In qHTS, concentration-response curves come from the screen itself.)

Test [3] deals with C2A. The test is described as above. To be noted: P. falciparum in erythrocytes, SYBR Green DNA, 72 h; series mostly up to 28.7 µM. A digest of the protocol: as §1
Test [4] relates to CP211. The test is described as above. The following applies: P. falciparum in erythrocytes, SYBR Green DNA, 72 h; series mostly up to 28.7 µM. In short, it runs like this: as §1
The test system of test [5] is CP215. The test is described as above. To be noted: P. falciparum in erythrocytes, SYBR Green DNA, 72 h; series mostly up to 28.7 µM. In short, it runs like this:
as §1

The test system of test [6] is CP217. The description is as above. To be noted: P. falciparum in erythrocytes, SYBR Green DNA, 72 h; series mostly up to 28.7 µM. In short, it runs like this: as §1
Test [7] relates to CP250. The description is as above. To be noted: P. falciparum in erythrocytes, SYBR Green DNA, 72 h; series mostly up to 28.7 µM. A digest of the protocol: as §1
Test [8] concerns CP252. The test is described as above. To be noted: P. falciparum in erythrocytes, SYBR Green DNA, 72 h; series mostly up to 28.7 µM. In short, it runs like this: as §1
For test [9], the system named is CP256. The test is described as above. To be noted: P. falciparum in erythrocytes, SYBR Green DNA, 72 h; series mostly up to 28.7 µM. In short, it runs like this: as §1
Test [10] has as its system CP260. Described as above. The following applies: P. falciparum in erythrocytes, SYBR Green DNA, 72 h; series mostly up to 28.7 µM. In short, it runs like this:
as §1

In test [11] the test system is CP269. The description is as above. To be noted: P. falciparum in erythrocytes, SYBR Green DNA, 72 h; series mostly up to 28.7 µM. A digest of the protocol:
as §1

Test [12] has as its system CP315. The test is described as above. The following applies: P. falciparum in erythrocytes, SYBR Green DNA, 72 h; series mostly up to 28.7 µM. In short, it runs like this: as §1
The test system of test [13] is CP325. Described as above. The following applies: P. falciparum in erythrocytes, SYBR Green DNA, 72 h; series mostly up to 28.7 µM. A digest of the protocol:
as §1

For test [14], the system named is CP329. The test is described as above. The following applies: P. falciparum in erythrocytes, SYBR Green DNA, 72 h; series mostly up to 28.7 µM. In short, it runs like this:
as §1

Test [15] has as its system JCK. The test is described as above. To be noted: P. falciparum in erythrocytes, SYBR Green DNA, 72 h; series mostly up to 28.7 µM. A digest of the protocol: as §1
Test [16] deals with N140. Described as above. The following applies: P. falciparum in erythrocytes, SYBR Green DNA, 72 h; series mostly up to 28.7 µM. A digest of the protocol:
as §1

For test [17], the system named is P93_24. The test is described as above. The following applies: P. falciparum in erythrocytes, SYBR Green DNA, 72 h; series mostly up to 28.7 µM. In short, it runs like this: as §1
Test [18] deals with PAD. The description is as above. To be noted: P. falciparum in erythrocytes, SYBR Green DNA, 72 h; series mostly up to 28.7 µM. A digest of the protocol: as §1
Test [19] deals with SC27B. Described as above. To be noted: P. falciparum in erythrocytes, SYBR Green DNA, 72 h; series mostly up to 28.7 µM. In short, it runs like this: as §1
For test [20], the system named is TAB165. The description is as above. The following applies: P. falciparum in erythrocytes, SYBR Green DNA, 72 h; series mostly up to 28.7 µM. In short, it runs like this:
as §1

Results filed as inconclusive are left out. Calls of active or inactive are those of the source. Calls come from the whole dose curve; as a rule, active = well fitted curve in the direction sought with a large enough effect; inconclusive = small, poorly fitted or top-dose-only effect, or another doubt; inactive = no such curve, though single readings can be large; an effect the other way counts as inactive or inconclusive.
Potency is the fitted concentration of half-maximal effect.

As to `CC(C)[C@@]1(NC(=O)[C@H]2CC3c4cccc5[nH]cc(c45)C[C@H]3N(C)C2)O[C@@]2(O)C3CCCN3C(=O)[C@@H](Cc3ccccc3)N2C1=O` (stereo not given in full), the Potency in [1] is 5.1 µM (active); in [2], 3.16 µM (active); in [3] it was 6.31 µM (active); in test [4] it was 6.01 µM (active); in test [5] it was 5.36 µM (active); in test [6], 3.98 µM (active). The Potency is 12.6 µM (active) in test [7]; 3.98 µM (active) in test [8]; 7.94 µM (active) in test [9]; 3.16 µM (active) in [10]; 4.26 µM (active) in test [11]; 9.53 µM (active) in test [12]. The Potency in test [13] was 9.53 µM (active); in test [14], 13.5 µM (active); in test [15], 7.94 µM (active); in test [16] it was 0.447 µM (active); in [17], 0.891 µM (active); in test [18], 1.12 µM (active). The results for the Potency in test [19] and in test [20] were 2 µM (active) and 0.562 µM (active), respectively.
`CCN1C[C@]2(COC)[C@H](O)C[C@H](OC)[C@]34C1C([C@H](OC)[C@H]23)[C@]1(OC(C)=O)C2[C@@H](OC(=O)c3ccccc3)C(O)(C[C@H]24)[C@@H](OC)[C@@H]1O`: the Potency entry in test [1], in test [2], in test [3], in [4], in test [5] and in [6] was “inactive” throughout. Moreover, the Potency result in test [7], in test [8], in test [9], in test [10], in [11] and in test [12] was “inactive” in each case. Further, the Potency entry in [13], in [14], in test [15], in test [16], in [17] and in test [18] was “inactive” throughout. Moreover, the Potency result in test [19] and in test [20] was “inactive” in each case.
Regarding `O=C(O)c1ccccc1-c1c2cc(Br)c(=O)cc-2oc2[c]([Hg])c(O)c(Br)cc12`, the Potency result in test [1], in [2], in test [3], in test [4], in test [5] and in [6] was “inactive” in each case. In addition, the Potency result in [7], in test [8], in [9], in test [10], in test [11] and in test [12] was “inactive” each time. In addition, the Potency result in test [13], in test [14], in test [15], in test [16], in [17] and in test [18] was “inactive” each time. Also, the Potency entry in [19] and in test [20] was “inactive” in each case.

The record behind these values is PubChem BioAssay (NCATS).
